Measured values: PubChem BioAssay (NCATS)
Results filed as inconclusive are left out. The source made the active and inactive calls. Calls come from the whole dose curve; as a rule, active = well fitted cell-killing curve with a large enough effect; inconclusive = small, poorly fitted or top-dose-only effect; inactive = flat fitted curve, though single readings scatter.

Experiment: Cell Viability - LYMP2-006 (AID 978); note: nearly all actives have a fitted effect of over 60% in size
Settings: LYMP2-006 lymphoblastoid cell viability, qHTS; series mostly up to 92.2 µM; activity change, negative = cytotoxicity: at the top concentration
From the text: NIH Chemical Genomics Center [NCGC]
NIH Molecular Libraries Screening Centers Network [MLSCN]
National Institutes of Environmental Health Sciences [NIEHS]
National Toxicology Program [NTP]
We have developed a 1536-well cell-based assay for quantitative high throughput screening (qHTS) against a number of cell lines to determine in vitro cytotoxicity of small molecules. This particular assay uses a human lymphoblastoid cell line (LYMP2-006) purchased from Coriell Institute for Medical Research.
NCGC Assay Protocol Summary:
The CellTiter-Glo luminescent cell viability assay (Promega) is a homogeneous method to measure the number of viable cells in culture. The end point readout of this assay is based on quantitation of intracellular ATP, an indicator of metabolic activity, using the luciferase reaction. Luciferase catalyzes the oxidation of beetle Luciferin to oxyluciferin and light in the presence of ATP. The luminescent signal is proportional to amount of ATP present.
Using the CellTiter-Glo luminescent cell viability assay, the amount of cellular ATP was measured in the lymphoblastoid cell line with complete culture medium following compound treatment for 24 hours. The assay was performed in opaque white Kalypsys 1536-well plates. In the screen, tetraoctylammonium bromide was used as positive control. Library compounds were measured for their ability to cause acute toxicity in the cell line, as reflected by a decrease in intracellular ATP levels, in a concentration-dependent manner. […] AC50 values were determined from concentration-response data modeled with the standard Hill equation.
qHTS protocol for CellTiter Glo lymphoblastoid cellular assay
[Step] [Parameter] [Value] [Description]
1. Reagent; 5 uL; 2500 lymphoblastoid cells/well
2. Time; 5 hr; 37 C incubation
4. Controls; 23 nL; Tetraoctylammonium bromide 6.4pM to 92 uM
5. Time; 24 hr; 37 C incubation
6. Reagent; 5 uL; CellTiter Glo reagent
7. Time; 30 min; Room Temperature
8. Detection; Luminescence; Viewlux plate reader
Keywords: cell viability, cytotoxicity, lymphoblastoid cell line, luminescence, NTPHTS, NTPHTS_NCGC, NIEHS, DSSTox, MLSMR, MLSCN, NIH Roadmap, qHTS, NCGC
% is set by controls: 0 for no effect and ±100 for the full control effect; potency is the fitted concentration of half-maximal effect.

SMILES	activity change, negative = cytotoxicity	Potency
CN(C)CCC(c1ccccc1)c1ccccn1 (stereo not drawn)	-14.4% (inactive)	–
CC1=C(/C=C/C(C)=C/C=C/C(C)=C/C(=O)Nc2ccc(O)cc2)C(C)(C)CCC1	–	50.1 µM (active)
CC/C(=C(\c1ccccc1)c1ccc(OCCN(C)C)cc1)c1ccccc1	–	50.1 µM (active)
O=C(O)Cc1cccc2ccccc12	1.4% (inactive)	–
O=c1c(O)c(-c2ccc(O)cc2)oc2cc(O)cc(O)c12	-7.41% (inactive)	–
CC(=O)O[C@]1(C(C)=O)CC[C@H]2[C@@H]3C=C(Cl)C4=CC(=O)[C@@H]5C[C@@H]5[C@]4(C)[C@H]3CC[C@@]21C	-16.4% (inactive)	–
CCn1cc(C(=O)O)c(=O)c2ccc(C)nc21	-6.57% (inactive)	–
CCCCC1C(=O)N(c2ccccc2)N(c2ccccc2)C1=O	-6.32% (inactive)	–
O=c1c(-c2ccc(O)cc2)coc2cc(O)ccc12	-24.5% (inactive)	–
CCCNC(=O)NS(=O)(=O)c1ccc(Cl)cc1	-1.63% (inactive)	–
CC(=O)c1ccc(S(=O)(=O)NC(=O)NC2CCCCC2)cc1	0.422% (inactive)	–
O=c1[nH]cnc2c1ncn2[C@H]1CC[C@@H](CO)O1	0.387% (inactive)	–
O=C1NC(=O)C(c2ccccc2)(c2ccccc2)N1	-6.03% (inactive)	–
